Inconclusive results are not listed. Active and inactive are the calls of the source. Unless noted, the call rests on the fitted dose curve; in most records, active means well fitted curve in the direction sought with a large enough effect; inconclusive means small, poorly fitted or top-dose-only effect, or another doubt; inactive means no such curve, though single readings can be large; an effect the other way counts as inactive or inconclusive.
What was measured:
[1] = HPAF-II 24hr Apoptosis Induction qHTS against the NCATS CANVASS Library (AID 1347356); further: 0% is about no effect
Summary of the method: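 Caspase-Glo 3/7 luminescence, read after 15 min room-temperature development, measures apoptosis in HPAF-II cells treated 24 h at 37 degrees C with an 11-point concentration series; 500 cells/well; doxorubicin control.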

[2] = HPAF-II 12hr Apoptosis Induction qHTS against the NCATS CANVASS Library (AID 1347358); further: 0% is about no effect
Summary of the method: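 Caspase-3/7 activation by DEVD-substrate luminescence (Caspase-Glo 3/7, 15 min, room temperature) after a 12-hour compound exposure in 11 concentrations, of HPAF-II pancreatic cells seeded at 500/well in DMEM with 10% FBS.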

[3] = HEK293 24hr Apoptosis Induction qHTS against the NCATS CANVASS Library (AID 1347359); further: 0% is about no effect
Summary of the method: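 HEK293 cells, 500 per well, exposed to an 11-point compound series for 24 hours at 37 degrees C. Caspase 3/7 activity read by Caspase-Glo luminescence (DEVD substrate) after 15 min at room temperature.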

[4] = HPAF-II 18hr Apoptosis Induction qHTS against the NCATS CANVASS Library (AID 1347360); further: 0% is about no effect
Summary of the method: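 Seed HPAF-II cells at 500/well in DMEM + 10% FBS, pin-transfer compounds, incubate 18 hours at 37 degrees C/5% CO2, add Caspase-Glo 3/7 reagent, wait 15 min, read luminescence.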

[5] = qHTS for ATAD5 Agonist screened against the NCATS CANVASS Library (AID 1347367);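 further: luciferase reporter driven by ATAD5 which rises upon DNA damage; 0% is about no effect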
Summary of the method: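 HEK293T-ATAD5 luc reporter; 2000 cells/well; 5hr settle; cpd 11-pt qHTS; 16hr 37C 5% CO2 dark; viability by CellTiter-Fluor (AFC fluorescence); then luciferase luminescence, 30min RT.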

[6] = MCF7 Cancer Cell Toxicity qHTS against the NCATS CANVASS Library (AID 1347369)
Summary of the method: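 Cells seeded at 500/well, then compound pinned. Plates incubated 72 hr at 37C, 5% CO2. CellTiterGlo added; luminescence read.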

[7] = biological target: Nuclear receptor subfamily 1 group I member 3 (Homo sapiens) (UniProt Q14994); experiment: qHTS for Constitutive Androstane Receptor (CAR) Agonist screened against the NCATS CANVASS Library (AID 1347373);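 further: every well also contained 1.5 µM PK11195 alongside the test compound; 0% is about no effect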
Chain of Nuclear receptor subfamily 1 group I member 3 (Homo sapiens) (Q14994 whole entry, looked up): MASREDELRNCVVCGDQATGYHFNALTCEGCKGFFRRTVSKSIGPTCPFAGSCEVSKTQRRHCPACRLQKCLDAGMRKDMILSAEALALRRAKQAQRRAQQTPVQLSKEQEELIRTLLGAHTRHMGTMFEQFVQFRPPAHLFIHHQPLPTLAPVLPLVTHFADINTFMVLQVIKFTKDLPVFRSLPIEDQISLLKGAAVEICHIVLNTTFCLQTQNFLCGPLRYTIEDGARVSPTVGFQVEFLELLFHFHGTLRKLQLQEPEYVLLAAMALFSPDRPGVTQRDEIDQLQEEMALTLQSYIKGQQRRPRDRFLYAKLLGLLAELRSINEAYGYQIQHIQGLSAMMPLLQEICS
Summary of the method: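 Agonist mode with 1.5uM PK11195 present: compounds for 24hr on HepG2-hCAR-CYP2B6 cells. CellTiter-Fluor fluorescence (ex 405, em 540 nm) gives viability; ONE-Glo luminescence reports CAR activation.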

[8] = DH5-alpha competent E. coli microbial cell viability qHTS against the NCATS CANVASS Library (AID 1347377); conditions: outcome: dose series up to 46.1 µM unless noted
Summary of the method: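 Bacterial viability as ATP-dependent luminescence (BacTiter-Glo), read after overnight 37 °C exposure of DH5-alpha competent E. coli to compounds in 11-point titration.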

[9] = qHTS for H2AX Agonists against the NCATS CANVASS Library (AID 1347378);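 further: phospho-H2AX S139 level in CHO-K1 lysates by TR-FRET emission ratio; 0% is about no effect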
Summary of the method: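 CHO-K1, 1000 cells/well, o/n 37C; cpd several conc, 3 hr 37C, 0.76% DMSO; lyse 30 min RT; cryptate anti-pH2AX(S139) + d2 anti-H2AX, 24 hr RT; HTRF 665/620.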

[10] = qHTS for Inflammasome Signaling Inhibitors: IL-1-beta AlphaLISA screen against the NCATS CANVASS Library (AID 1347379);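 further: human THP-1 cells primed with LPS then triggered with ATP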;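 on Potency: secreted IL-1B measured as AlphaLISA emission at 615 nm; potency means the concentration at half of the fitted maximal effect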;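 on activity change, negative = inhibition: secreted IL-1B measured as AlphaLISA emission at 615 nm; on the % scale 0 is the no-effect control and ±100 the full control effect; lower signal means less IL-1B release which is the wanted effect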
Summary of the method: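 Secreted IL-1B from human THP-1 cells quantified by AlphaLISA 16 hr after compound addition (final up to 57.5 uM). A 1 hr compound pretreatment preceded inflammasome activation with 250 ng/mL LPS plus 1.25 mM ATP (final).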

[11] = qHTS for activators of dead-cell proteases activity screened against the NCATS CANVASS Library (AID 1347392);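 further: luminescence from protease leaking out of membrane-damaged cells cleaving impermeant substrate; 0% is about no effect; rising signal means more cytotoxicity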
Summary of the method: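 HepG2, 2000 cells/well, 18 h attach; cpd 11-pt, 5 h 37C 5% CO2; CytoTox-Glo (AAF-aminoluciferin) 15 min RT; luminescence read.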

[12] = HEK293 18hr Apoptosis Induction qHTS against the NCATS CANVASS Library (AID 1347357); further: 0% is about no effect
Summary of the method: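 Cells seeded at 500/well in DMEM + 10% FBS. Compounds pinned, 11 concentrations. 18 h, 37 degrees C/5% CO2. Caspase-Glo 3/7 added, 15 min RT dark, luminescence read.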

[13] = qHTS for Hypoxia signaling pathway (HIF-1) agonists against the NCATS CANVASS Library (AID 1347375); further: 0% is about no effect
Summary of the method: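 Beta-lactamase reporter under HRE control in ME-180 cells; compounds (11-point qHTS series) added after 5 hrs plating, then 17 hrs at 37C. FRET substrate read after 2 hr; same-well CellTiter-Glo luminescence gave viability and normalization.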

[14] = qHTS to identify inhibitors of the type 1 interferon - major histocompatibility complex class I in skeletal muscle: primary screen against the NCATS Mechanism Interrogation Plate v5.0 (MIPE) Libary (AID 1347411); further: potency means the concentration at half of the fitted maximal effect; nearly all actives have a fitted effect of over 65% in size
Summary of the method: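 Luminescence from CRISPR HiBit-tagged endogenous HLA-B in human myoblasts reported MHC class I level after 24 h of IFN-beta (4 ng/ml) plus compound. Compounds ran as 11-point 1:3 series, top 46 uM final.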

[15] = Primary qHTS for inhibitors of nuclear receptor binding SET domain protein 2 (NSD2) in an isogenic RCH-ACV NSD2 p.E1099K mutant (9B) (AID 1645876); further: potency means the concentration at half of the fitted maximal effect; nearly all actives have a fitted effect of over 70% in size
[16] = Primary qHTS for inhibitors of nuclear receptor binding SET domain protein 2 (NSD2) in an RCH-ACV wild type WT cells (2C) (AID 1645877); further: potency means the concentration at half of the fitted maximal effect; nearly all actives have a fitted effect of over 70% in size
[17] = biological target: Glutathione peroxidase 1 (Homo sapiens) (UniProt P07203); experiment: Primary qHTS Assay for Inhibitors of Recombinant Selenoprotein Glutathione Peroxidase 1 (GPX1) (AID 1845191); further: nearly all actives have a fitted effect of over 65% in size
Chain of Glutathione peroxidase 1 (Homo sapiens) (P07203 whole entry, looked up): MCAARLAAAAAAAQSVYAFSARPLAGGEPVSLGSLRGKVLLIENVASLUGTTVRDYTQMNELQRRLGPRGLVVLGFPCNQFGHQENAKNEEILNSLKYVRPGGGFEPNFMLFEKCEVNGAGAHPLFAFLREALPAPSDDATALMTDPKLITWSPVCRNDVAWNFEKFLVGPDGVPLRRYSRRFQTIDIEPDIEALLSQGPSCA
Summary of the method: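 GR-coupled readout: NADPH consumption tracked by fluorescence, ex 340/em 450 nm, at t=0 and after 15 min at RT. Final mix 10 nM GPX1, 1 mM GSH, 0.5 mM CHP, 0.5 mM NADPH, 100 nM GR, 0.01% BSA, following 30 min enzyme–compound preincubation.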

[18] = biological target: Phospholipid hydroperoxide glutathione peroxidase GPX4 (Homo sapiens) (UniProt P36969); experiment: Primary qHTS Assay for Inhibitors of Recombinant Selenoprotein Glutathione Peroxidase 4 (GPX4) (AID 1845192); conditions: outcome: dose series up to 50 µM unless noted; further: on the % scale 0 is the no-effect control and ±100 the full control effect; nearly all actives have a fitted effect of over 65% in size
Chain of Phospholipid hydroperoxide glutathione peroxidase GPX4 (Homo sapiens) (P36969 whole entry, looked up): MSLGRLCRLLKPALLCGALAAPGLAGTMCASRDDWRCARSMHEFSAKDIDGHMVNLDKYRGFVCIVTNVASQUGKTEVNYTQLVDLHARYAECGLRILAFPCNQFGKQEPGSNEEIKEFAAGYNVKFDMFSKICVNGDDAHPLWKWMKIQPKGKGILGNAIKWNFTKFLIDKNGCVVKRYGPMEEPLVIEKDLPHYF
Summary of the method: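 Steps: GPX4 plus compound, 30 min RT; add GR/GSH/NADPH master mix; start with cumene hydroperoxide; read 340/450 nm fluorescence at 0 and 15 min. Finals were 200 nM GPX4, 1 mM GSH, 0.5 mM CHP, 0.5 mM NADPH, 100 nM GR.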

[19] = qHTS drug screen for cell cycle checkpoint inhibitors in PARPi-resistant BRCA-mutant ovarian cancer cell lines. (AID 1963452; calls by dose curve); conditions: PEO1/OlaR viability, CellTiter-Glo luminescence, 96 h, stronger effect = lower value
Summary of the method: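 PEO1, PEO4 and PEO1/OlaR ovarian cancer cells, 600 per well, exposed 96 h at 37C to a dilution series. Viability read by CellTiter-Glo luminescence, normalized to DMSO and empty wells; activity summarized as Z-AUC.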

[20] = qHTS assay to identify inhibitors of the type 1 interferon - major histocompatibility complex class I in skeletal muscle: Counter screen cell viability and HiBit confirmation (AID 1347412); conditions: iHSKM muscle cells + IFN-b, HiBiT or CellTiter-Glo, 24 h; for Potency: HiBiT; for activity change, negative = inhibition: Viability, at 45.9 µM (top of the series); further: potency means the concentration at half of the fitted maximal effect; on activity change, negative = inhibition: on the % scale 0 is the no-effect control and ±100 the full control effect; on all read-outs here: nearly all actives have a fitted effect of over 60% in size
Summary of the method: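 Luminescence read-out: Nano-Glo HiBiT lytic signal from C-terminally HiBiT-tagged HLA-B in CRISPR-edited human myoblasts, plus CellTiter Glo ATP as viability counter screen. IFN-beta 4.0 ng/ml; 24 hrs treatment at 37 C, 5% CO2.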

[21] = measured here: PEO1 parental Z-AUC

C=C1C[C@H]2O[C@@H]3[C@@H]4[C@H](CC[C@@](C)(O)[C@@H]42)[C@H](C)COC3(C)[C@@H](OC(=O)CCCCCCC)CC1=O (some centres undefined)
inactive: outcome [1] | Potency [2] | Potency [3] | Potency [4] | Potency [5] | Potency [6] | Potency [7] | outcome [8] | Potency [9] | Potency [11]
active: Potency [10] 19300 nM

C[C@H](CCC(O)C(C)(O)CO)[C@@]1(O)CC[C@@]2(C)C3=C(CC[C@@]21C)[C@@]1(C)CCC(OC(=O)CCC(=O)O)C(C)(C)[C@@H]1CC3 (some centres undefined)
inactive: outcome [1] | Potency [12] | Potency [3] | Potency [4] | Potency [5] | Potency [6] | Potency [7] | outcome [13] | outcome [8] | Potency [10] | Potency [11]

Cc1ccc(NC(=O)c2ccc3c(c2)OCCO3)cc1NC(=O)c1ccc2nc(OCCN3CCCC3)ccc2c1
active: Potency [14] 286 nM | Potency [15] 57.4 nM | Potency [16] 45.6 nM | Potency [20] 557 nM
-1.87: Z-AUC [19, 21]
inactive: Potency [17] | Potency [18] | Z-AUC [19] -1.99 | activity change, negative = inhibition [20] -19.9%
-2.21: Z-AUC ([19]; measured here: PEO4 Z-AUC)

Cc1ncsc1-c1ccc([C@H](C)NC(=O)[C@@H]2C[C@@H](O)CN2C(=O)[C@@H](NC(=O)COCCCOCCNC(=O)C[C@@H]2N=C(c3ccc(Cl)cc3)c3c(sc(C)c3C)-n3c(C)nnc32)C(C)(C)C)cc1
-2.46: Z-AUC [19, 21]
active: Potency [14] 208 nM | Potency [15] 14.8 nM | Potency [16] 18.6 nM | Potency [20] 394 nM
inactive: Potency [17] | Potency [18] | Z-AUC [19] -2.25 | activity change, negative = inhibition [20] -12.4%
-2.23: Z-AUC ([19]; measured here: PEO4 Z-AUC)

C=C[C@@](C)(O)CC[C@@H]1[C@@]2(C)CCCC(C)(C)[C@@H]2CC[C@@]1(C)O
inactive: outcome [1] | Potency [12] | Potency [2] | Potency [3] | Potency [4] | Potency [5] | Potency [6] | Potency [7] | outcome [13] | Potency [9] | Potency [10] | Potency [11] | Potency [17]

COc1cc(C2C3=C(Cc4cc5c(cc42)OCO5)C(=O)OC3)cc(OC)c1OC (centres undefined)
inactive: outcome [1] | Potency [12] | Potency [2] | Potency [3] | Potency [4] | Potency [5] | Potency [7] | outcome [13] | outcome [8] | Potency [9] | Potency [10] | Potency [11]

C=C[C@]1(C)CC[C@@H]([C@H](C)C(=O)/C=C/C(C)(C)O)O1
inactive: outcome [1] | Potency [12] | Potency [2] | Potency [3] | Potency [4] | Potency [5] | Potency [6] | outcome [13] | outcome [8] | Potency [9] | Potency [10] | Potency [11]
